Test results: paper PMC8384837, “Expanding the binding specificity for RNA recognition by a PUF domain”

Target: PUM1 PUF domain R5-TRV (Homo sapiens, UniProt Q14671 828-1176, C1007T;Q1011V)
Assay: yeast three-hybrid, YBZ-1, SC-Leu-His + 0.5 mM 3-AT, 4 days
Details: tags: N-Gal4 AD-HA kept; label: inside an RPR1-promoter hybrid RNA with tandem MS2 sites; ssRNA
Outline: (§1)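 Pumilio-1 PUF domain libraries, randomized at the three base-contacting residues of each repeat, were co-expressed with matching RNA elements from a centromeric plasmid in strain YBZ-1, which carries a LexA–MS2 coat fusion and a HIS3 reporter. Transformants grew for four days on SC-Leu (input) or on SC-Leu-His + 0.5 mM 3-AT (selection), and the repeat regions were PCR-amplified and Illumina-sequenced. The interaction score is the log change in variant frequency from input to selection. That logarithm is base 2, with a pseudocount of 1 where a variant was absent.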

Chain of PUM1 PUF domain R5-TRV (Q14671 828-1176 C1007T/Q1011V): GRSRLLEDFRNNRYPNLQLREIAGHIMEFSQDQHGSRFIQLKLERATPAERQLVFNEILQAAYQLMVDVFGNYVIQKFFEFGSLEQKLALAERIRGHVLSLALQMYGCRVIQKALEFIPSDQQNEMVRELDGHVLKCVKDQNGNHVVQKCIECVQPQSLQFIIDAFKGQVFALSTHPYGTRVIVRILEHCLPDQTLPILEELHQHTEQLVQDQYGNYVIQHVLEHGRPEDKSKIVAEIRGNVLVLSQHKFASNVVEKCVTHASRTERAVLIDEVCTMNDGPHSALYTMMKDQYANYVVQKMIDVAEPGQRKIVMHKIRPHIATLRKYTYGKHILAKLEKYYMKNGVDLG

Sequence	binding signal
GGCUAGAACUAGUGGAUCCCCCGGCGCCCGGCGGCUCGAGCCCGGGUAAGUGUGAAUAGUCUGCAUGCCGCCGGGCGCCAUGCCUGCAGGUCGACUCUAGAAAACAUG	3.38 log2 enrichment (interaction score)
GGCUAGAACUAGUGGAUCCCCCGGCGCCCGGCGGCUCGAGCCCGGGUAAGUGUUAAUAGUCUGCAUGCCGCCGGGCGCCAUGCCUGCAGGUCGACUCUAGAAAACAUG	3.28 log2 enrichment (interaction score)
GGCUAGAACUAGUGGAUCCCCCGGCGCCCGGCGGCUCGAGCCCGGGUAAGUGUAAAUAGUCUGCAUGCCGCCGGGCGCCAUGCCUGCAGGUCGACUCUAGAAAACAUG	4.29 log2 enrichment (interaction score)

Target: PUM1 PUF domain R8-CYR (Homo sapiens, UniProt Q14671 828-1176, N1122C;Q1126R)
Assay: as above
Details: tags: N-Gal4 AD-HA kept; label: inside an RPR1-promoter hybrid RNA with tandem MS2 sites; ssRNA
Outline: as §1

Chain of PUM1 PUF domain R8-CYR (Q14671 828-1176 N1122C/Q1126R): as the sequence (Q14671 828-1176 C1007T/Q1011V) above, with T180C, V184Q, N295C, Q299R counted along it

Sequence	binding signal
GGCUAGAACUAGUGGAUCCCCCGGCGCCCGGCGGCUCGAGCCCGGGUAAGCGUAAAUAGUCUGCAUGCCGCCGGGCGCCAUGCCUGCAGGUCGACUCUAGAAAACAUG	4.19 log2 enrichment (interaction score)
GGCUAGAACUAGUGGAUCCCCCGGCGCCCGGCGGCUCGAGCCCGGGUAAGGGUAAAUAGUCUGCAUGCCGCCGGGCGCCAUGCCUGCAGGUCGACUCUAGAAAACAUG	2.63 log2 enrichment (interaction score)
GGCUAGAACUAGUGGAUCCCCCGGCGCCCGGCGGCUCGAGCCCGGGUAAGUGUAAAUAGUCUGCAUGCCGCCGGGCGCCAUGCCUGCAGGUCGACUCUAGAAAACAUG	4.59 log2 enrichment (interaction score)
